# MITF primary: inhibitors of human MITF; inhibition, % at 2.6 µM; AlphaScreen MITF homodimerization, bead proximity signal; 650,000 tested, 0.91% active; in the data active = inhibition above about 50%;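 also: 0% = vehicle wells with protein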
# Target sequence (O75030 whole entry, looked up): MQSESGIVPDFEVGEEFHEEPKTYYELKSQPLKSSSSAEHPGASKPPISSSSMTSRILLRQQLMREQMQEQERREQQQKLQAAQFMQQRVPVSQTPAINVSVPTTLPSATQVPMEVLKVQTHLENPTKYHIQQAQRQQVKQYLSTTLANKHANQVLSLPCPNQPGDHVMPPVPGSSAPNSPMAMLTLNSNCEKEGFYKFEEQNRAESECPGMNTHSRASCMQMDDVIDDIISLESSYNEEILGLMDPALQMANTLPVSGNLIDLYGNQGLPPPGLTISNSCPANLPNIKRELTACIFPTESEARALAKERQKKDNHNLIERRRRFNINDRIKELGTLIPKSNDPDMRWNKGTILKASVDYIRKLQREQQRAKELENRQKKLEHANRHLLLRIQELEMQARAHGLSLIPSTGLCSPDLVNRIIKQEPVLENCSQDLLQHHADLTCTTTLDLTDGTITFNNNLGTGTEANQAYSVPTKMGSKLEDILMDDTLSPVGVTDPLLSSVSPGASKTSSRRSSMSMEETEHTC
# GPR151 ag: activates the human receptor GPR151 | Q8TDV0 | PathHunter beta-arrestin GPR151 cells, luminescence | activation, % at 11.2 µM | 650,000 tested, 1% active; in the data active = activation above about 4.9%;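 also: 0% = median of compound wells and 100% = cells with positive control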
# FBW7 act: activators of human E3 ligase FBW7. normalized activity (activation), % at 26.1 µM. AlphaScreen FBW7–phospho-cyclin E peptide binding, activator screen. 650,000 tested, 0.13% active; in the data active = normalized activity above about 1.9%;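 also: purified mutant Fbw7 with reduced substrate affinity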
# TEAD-YAP inh: TEAD-YAP interaction inhibition. HEK-TIYL cells, TEAD-Gal4/YAP UAS-luciferase luminescence. inhibition, % at 9.12 µM. 640,000 tested, 1.4% active; in the data active = inhibition above about 32%;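 also: 0% = median of test compound wells and 100% = reference inhibitor wells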
# Starred values were filed as active, the others as inactive. A selection: hits, their analogues and other compounds. The true share with any hit is near 3.4%.
SMILES,MITF primary,GPR151 ag,FBW7 act,TEAD-YAP inh
Fc1ccc(-c2cn3c4c(sc3n2)CCCC4)cc1,-10,-10,0,52*
Cc1nc2cc(C(=O)OCC(=O)Nc3ccc(C#N)cc3)ccc2n1-c1ccccc1,4,-1,0,-1
O=c1[nH]nc(N/N=C/c2c(O)ccc3ccccc23)c(=O)[nH]1,10,1,-1,-10
COc1cc(C(=O)Nc2nnc(C)s2)c(Br)c(OC)c1OC,-9,-2,1,-1
N#Cc1cc2cc3c(cc2nc1SCC(=O)NCc1ccccc1)OCCO3,11,2,0,36*
C=CCn1c(=O)c2c(nc3n(-c4ccccc4C)c(C)c(C)n23)n(C)c1=O,14,2,0,14
Cc1ccc(CNC(=O)c2cnc3c(c(C)nn3-c3ccc(F)cc3)c2Cl)cc1,-15,0,0,1
COC(=O)C1=C(C)NC(=S)NC1c1cc(Cl)c(O)c(OC)c1 (configuration not stated),13,1,0,7
CCN(CC)Cc1c(O)ccc2c1O/C(=C\c1ccc(F)cc1)C2=O,-3,0,0,4
Cc1ccccc1OCC(=O)Nc1ncc(Cc2ccc(Br)cc2)s1,-4,2,0,55*
COCCCn1c(C)cc(C(=O)CSc2ncnc3sccc23)c1C,14,0,0,43*
CN1CCN(C(=O)CN(c2cccc(Cl)c2)S(=O)(=O)c2ccc(Cl)cc2)CC1,11,1,0,-3
Fc1cc(-c2ccnc(Nc3ccc(N4CCOCC4)cc3)n2)cc(N2CCN(C3CC3)CC2)c1,2,0,0,48*
Cc1cc(NC(=O)CSc2nc3ccccc3c(=O)n2CCCN2CCC(C)CC2)n[nH]1,0,-1,0,85*
CCOc1ccc(C(=O)NNC(N)=S)cc1,-6,2,0,4
O=c1oc(-c2ccco2)nc2sc3c(c12)CCCC3,2,-2,0,2
CC(C)N(CCNc1nc(-c2ccc(C(N)=O)cc2)nc2c1ncn2-c1ccsc1)C(C)C,12,-1,0,61*
O=C(Nc1ccc(N2CCOCC2)cc1)c1cc([N+](=O)[O-])ccc1Cl,-1,0,0,35*
Cc1cc(C(=O)N/N=C/c2cc([N+](=O)[O-])ccc2O)c2ccccc2n1,102*,0,0,17
O=C(O)c1ccc2c(c1)C1C=CCC1C(c1ccccc1)N2 (configuration not stated),59*,1,-1,4
CCOC(=O)C1=CN(c2ccc(C)c(C)c2)C=C(C(=O)OCC)C1c1cccc(OCC)c1,-3,-1,0,1
O=C(Nc1ccc(Cl)cc1)c1c(Cl)nsc1Cl,-22,1,0,76*
O=C(Nc1ccc2c(c1)Cc1ccccc1-2)c1cc([N+](=O)[O-])ccc1Br,0,1,0,30
Fc1cccc(F)c1Nc1ccc(Br)cn1,11,-1,0,0
COc1ccc(C2(c3ccc(OC)c(C)c3)CCCC2)cc1C,-2,1,0,0
SMILES,MITF primary,GPR151 ag,FBW7 act,TEAD-YAP inh
NC(=O)c1ccccc1Nc1cc(NC(=O)Cc2ccc(CN3CCOCC3)cc2)ncc1C(F)(F)F,6,1,0,99*
CCOc1ccccc1/C=C1\Oc2c(ccc(O)c2CN2CCN(C)CC2)C1=O,19,0,0,4
CCOC(=O)c1ccc(CN(CCc2ccc(OC)c(OC)c2)S(=O)(=O)c2cccc([N+](=O)[O-])c2)cc1,8,2,0,0
CCOC(=O)c1[nH]c(C)c(C(=O)Nc2ccc(C)cc2C)c1C,10,0,0,51*
CCOC(=O)c1ccccc1Nc1cn(C(C)=O)c2ccccc12,14,0,0,52*
COCCCNc1nccn2c(-c3cccc(O)c3)cnc12,5,-1,-1,51*
CC(C)C1CCC(C)C(C(O)c2ccc(-c3ccccc3)cc2)C1=O (configuration not stated),-9,0,0,6
O=c1cc(CN2CCCCC2)c2cc(O)ccc2o1,6,0,0,1
O=C(CN1C(=O)C2C3CCC(C3)C2C1=O)Nc1ccc(-c2ccccc2)cc1 (configuration not stated),1,-1,0,1
COc1ccc(-c2nc(NCCN(C(C)C)C(C)C)c3ncn(C(C)C)c3n2)cc1,-2,1,0,39*
Cc1cnc(NCCN2CCOCC2)nc1NCc1cccc(C(F)(F)F)c1,-6,1,0,32*
O=C(Nc1nc(-c2ccccc2)cs1)c1cc([N+](=O)[O-])ccc1Cl,12,-1,0,33*
COc1cccc(NC(=O)CN2C(=O)C3C4C=CC(C4)C3C2=O)c1 (configuration not stated),14,-1,0,-8
CCN1/C(=C/c2scc(-c3ccccc3)[n+]2C)C=Cc2cc(C)ccc21,9,4,-1,80*
COC(=O)c1cn(C(=O)c2cccs2)c2ccccc12,8,0,0,8
CC(C)(C)c1ccc(Oc2coc3cc(O)ccc3c2=O)cc1,18,0,1,64*
COc1ccccc1C1C(C#N)=C(N)Oc2c1sc1ccccc21 (configuration not stated),-10,0,0,33*
Cc1ccc(C(=O)N2CCN(C)CC2)cc1Br,-1,0,0,-2
Cc1cc(-c2ccncc2)c(C)cc1NC(=O)C1COc2ccccc2O1 (configuration not stated),10,2,0,-8
CCOc1ccc(C(=O)Nc2nc3ccccc3s2)cc1,-3,-7,0,57*
O=C1c2ccccc2C(=O)N1Cc1cc(Cl)c2cccnc2c1O,9,1,0,9
O=C(NN1CCOCC1)c1sc2ccccc2c1Cl,21,-1,1,4
C=CCn1c(CNC(=O)c2cccc(C)c2)nnc1SCC(=O)NCc1ccccc1,0,1,0,10
COc1ccc(CN2CCN(Cc3cc(OC)c4c(c3)OCO4)CC2)c(OC)c1,30,-2,0,17
Cc1cc(C)c2c(N)c(C(=O)Nc3nccs3)sc2n1,0,-1,0,70*

# High-throughput results: PubChem BioAssay, The Scripps Research Institute Molecular Screening Center
